Each structure is given as a SMILES string. ± gives the standard deviation of the averaged measurements.
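For DuctApe activity index of respiration/growth curve (0 no growth to 9 maximum) in this document: biolog PM4 phosphorus and sulfur plates, tetrazolium violet dye reduction read in the OmniLog every 15 min, kinetic curves scored by DuctApe, each plate run in triplicate.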

One assay deals with Escherichia coli Nissle 1917. Briefly: area under OmniLog respiration curve over 48 h (OmniLog units x h); higher = more growth / nutrient utilisation; extreme values may be limits of the assay. The note with it: nutrient role: C-Source, amine; incubation: 48 h, 37 °C.
As for `NCCc1ccc(O)cc1` [Tyramine], the “area under OmniLog respiration curve” value was found to be 33 ± 46.

For the molecule `NCCc1ccccc1` [Phenylethylamine], the “area under OmniLog respiration curve” value is 5.51 ± 1.4.

For `NCC(O)c1ccc(O)cc1` (racemic) [D,L-Octopamine], the “area under OmniLog respiration curve” value worked out at 6.75 ± 3.5.

Staying with this assay, now noted: nutrient role: sole nitrogen source (pyruvate carbon); incubation: 48 h, 37 °C.
Regarding `NCCc1ccc(O)cc1` [Tyramine], the “area under OmniLog respiration curve” value came out at 35.9 ± 54.

For `CCN` [Ethylamine], the “area under OmniLog respiration curve” value was 8.5 ± 6.5.

For the molecule `NCCc1ccccc1` [b-Phenylethylamine], the “area under OmniLog respiration curve” value worked out at 11.4 ± 12.

On to `O=C1NC(=O)C(=O)C(=O)N1` [Alloxan], for which the “area under OmniLog respiration curve” value came out at 402 ± 390.

For the molecule `CN` [Methylamine], the “area under OmniLog respiration curve” value amounted to 61 ± 97.

The same assay, now with this note: nutrient role: sole phosphorus source (pyruvate carbon); incubation: 48 h, 37 °C.
Take `OP(O)(O)=S` [Thiophosphate]: the “area under OmniLog respiration curve” value is 9350 ± 660.

Turning to `CN(CC(=O)O)C(=N)NP(=O)(O)O` [Phosphocreatine], the “area under OmniLog respiration curve” value turned out to be 8760 ± 510.

For the molecule `CCOP(=O)(OCC)OCC` [Triethyl Phosphate], the “area under OmniLog respiration curve” value turned out to be 4.72.

In the case of `OP(O)(=S)S` [Dithiophosphate], the “area under OmniLog respiration curve” value amounted to 9000 ± 660.

In the case of `NCCP(=O)(O)O` [2-Aminoethyl Phosphonic acid], the “area under OmniLog respiration curve” value worked out at 8180 ± 390.

`O=PO` [Hypophosphite]: the “area under OmniLog respiration curve” value was found to be 2600 ± 590.

The assay is the same for the next values; noted with them: nutrient role: sole sulfur source (pyruvate carbon); incubation: 48 h, 37 °C.
For the molecule `CCSCCC(N)C(=O)O` (racemic) [DL-Ethionine], the “area under OmniLog respiration curve” value is 286 ± 250.

As for `OP(O)(O)=S` [Thiophosphate], the “area under OmniLog respiration curve” value is 6760 ± 260.

Regarding `OP(O)(=S)S` [Dithiophosphate], the “area under OmniLog respiration curve” value came out at 7150 ± 210.

The next assay deals with Escherichia coli Nissle 1917. The assay can be described thus: DuctApe activity index of respiration/growth curve (0 no growth to 9 maximum) (index 0-9); higher = more growth / nutrient utilisation, active = 3 or more; extreme values may be limits of the assay. The note with it: nutrient role: C-Source, amine; incubation: 48 h, 37 °C.
As for `NCCc1ccc(O)cc1` [Tyramine], the DuctApe activity index was 0 (inactive).

Turning to `NCCc1ccccc1` [Phenylethylamine], the DuctApe activity index is 0 (inactive).

For `NCC(O)c1ccc(O)cc1` (racemic) [D,L-Octopamine], the DuctApe activity index was 0 (inactive).

Still in this assay, the particulars now being: nutrient role: sole nitrogen source (pyruvate carbon); incubation: 48 h, 37 °C.
As for `NCCc1ccc(O)cc1` [Tyramine], the DuctApe activity index is 0 (inactive).

In the case of `CCN` [Ethylamine], the DuctApe activity index is 0 (inactive).

As for `NCCc1ccccc1` [b-Phenylethylamine], the DuctApe activity index was 0 (inactive).

For the molecule `O=C1NC(=O)C(=O)C(=O)N1` [Alloxan], the DuctApe activity index is 1.67 (inactive).

Take `CN` [Methylamine]: the DuctApe activity index is 0 (inactive).

Staying with this assay, now noted: nutrient role: sole phosphorus source (pyruvate carbon); incubation: 48 h, 37 °C.
Turning to `OP(O)(O)=S` [Thiophosphate], the DuctApe activity index is 8.67 (active).

For the molecule `CN(CC(=O)O)C(=N)NP(=O)(O)O` [Phosphocreatine], the DuctApe activity index was 8.67 (active).

With `CCOP(=O)(OCC)OCC` [Triethyl Phosphate], the DuctApe activity index was 0 (inactive).

Regarding `OP(O)(=S)S` [Dithiophosphate], the DuctApe activity index is 8.67 (active).

In the case of `NCCP(=O)(O)O` [2-Aminoethyl Phosphonic acid], the DuctApe activity index was 8 (active).

With `O=PO` [Hypophosphite], the DuctApe activity index is 4 (active).

Still in this assay, the particulars now being: nutrient role: sole sulfur source (pyruvate carbon); incubation: 48 h, 37 °C.
Turning to `CCSCCC(N)C(=O)O` (racemic) [DL-Ethionine], the DuctApe activity index was 0 (inactive).

As for `OP(O)(O)=S` [Thiophosphate], the DuctApe activity index was 7 (active).

For the molecule `OP(O)(=S)S` [Dithiophosphate], the DuctApe activity index was 7.67 (active).

(Values after the supplement of paper PMC9801561.)
